We go through 19 compounds from PubChem BioAssay (NCI).

This is part of a sample that, as a whole, favours compounds with a hit. Of some 79,000 tested, about 15% had one in any assay. Calls of active or inactive are those of the source. No stated cut-off is given here; in the data, active means growth inhibition above about 70%; inactive means the rest.

The test can be described thus: NCI Yeast Anticancer Drug Screen. Data for the bub3 strain (AID 167). The settings on record: S. cerevisiae bub3 mutant strain, at 50.0 µM, hits give high values. In a few lines:
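Whole-cell yeast assay. The mutant strain was incubated with compounds, and growth inhibition was determined by comparison with vehicle-treated cells.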
Take `CC(C)C(CN)(C(C)C)C(C)C`: the growth inhibition is 5.3% (inactive).

`O=C(NCCCN1CCN(CCCNC(=O)Nc2ccc(Br)cc2)CC1)Nc1ccc(Br)cc1`: the growth inhibition is -1.5% (inactive).

Regarding `Cc1ccccc1C1=CCCCCC1`, the growth inhibition is -7.65% (inactive).

Take `O[C@]12c3ccccc3C1CCCCC2N1CCOCC1` (some centres undefined): the growth inhibition is -24.1% (inactive).

In the case of `Cc1ccnc(SCC(=O)O)n1`, the growth inhibition was 10.6% (inactive).

In the case of `COc1cc(C2=N/C(=C\C=C\c3ccccc3)C(=O)O2)cc(OC)c1OC`, the growth inhibition was 18.8% (inactive).

As for `CC(C)(C)CC(C)(O)COC(=S)S` (centres undefined), the growth inhibition was -7.45% (inactive).

Consider `Cc1ccc(S(=O)(=O)Nc2ccc(C(=O)NC(CCC(=O)O)C(=O)O)cc2)cc1` (centres undefined), for which the growth inhibition is -1.5% (inactive).

In the case of `Nc1n[n+](-c2ccc(Cl)cc2)no1`, the growth inhibition is 82.8% (active).

`O=C(C[n+]1ccccc1-c1ccccn1)c1ccc(-c2ccccc2)cc1`: the growth inhibition is 1% (inactive).

Turning to `C[N+]([O-])=C(c1ccccc1)c1ccccc1`, the growth inhibition is -30.8% (inactive).

Regarding `CCOc1ccc(C(=O)OC)cc1`, the growth inhibition is 38.8% (inactive).

For `O=C(O)c1c(Br)c(Br)c(Br)c(Br)c1C(=O)Nc1ccccc1F`, the growth inhibition was 4% (inactive).

For the compound `O=C(OCCCl)C1CC2C=CC1C2` (centres undefined), the growth inhibition is -7.2% (inactive).

Take `CCc1cccc(CC)c1NC(=O)c1ccc(C)cc1`: the growth inhibition was -1.35% (inactive).

With `Nc1nn(CC(O)CO)c(=O)s1` (centres undefined), the growth inhibition was 8.1% (inactive).

Turning to `Nc1nc2ccccc2[nH]1`, the growth inhibition is -11.8% (inactive).

Take `COc1ccc(N=Nc2c(C)c(C#N)c(=S)n(C3OC(COC(C)=O)C(OC(C)=O)C(OC(C)=O)C3OC(C)=O)c2-c2ccccc2)cc1` (centres undefined): the growth inhibition is 8% (inactive).

As to `[N-]=[N+]=NCC1OCOC1C1OCOC1CN=[N+]=[N-]` (centres undefined), the growth inhibition was 4.2% (inactive).
